This passage reports side scatter shift results from PubChem BioAssay AID1069 (NMMLSC, 2008).

Each structure is given as a SMILES string. The source made the active and inactive calls.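 Rule for the calls: active = high combined rank on largest and smallest cell-count-weighted shift across three tests, rank score above 45, floors 50 and 25 (some results past the limit were not filed as active); inactive = the rest.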

A short description of this assay: LNCaP granularity increase inducers, single-point recheck – cell-based, side scatter shift, flow cytometry, confirmation (AID 1069).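 Note: LNCaP human prostate cancer cells in low-serum medium with charcoal-stripped FBS; percent of cells with raised granularity gated so DMSO controls show 10%.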 The settings on record: LNCaP differentiation, 4 d, stronger effect = higher value.

In the case of `Cc1ccc(C)c(N2CCN(CCCNC(=O)Cn3cc4c(n3)CCC(C)C4)CC2)c1` (configuration not stated), the side scatter shift (at 100 µM) is 20% (inactive) and the side scatter shift (side scatter shift, at 10 µM) worked out at 25.6%.

`Cc1ccc(Cn2ccc(NC(=O)c3cc(-c4ccc(Br)cc4)on3)n2)cc1`: the side scatter shift (at 100 µM) was 23% (inactive) and the side scatter shift (side scatter shift, at 10 µM) was determined as 10.6%.

As for `Cc1nc2ncnn2c(C)c1CCC(=O)NCCCN1CCN(c2cccc(Cl)c2)CC1`, the side scatter shift was 37.9% (inactive) (at 100 µM) and 8.55% (side scatter shift, at 10 µM).

For the molecule `CCn1c(=O)cc(SCC(=O)NCCCN2CCN(c3ccc(F)cc3)CC2)c2ccccc21`, the side scatter shift (at 100 µM) is 14.3% (inactive) and the side scatter shift (side scatter shift, at 10 µM) was determined as 21.6%.

With `CCCS(=O)(=O)N1CCCC(C(=O)NCCCN2CCN(c3ccc(F)cc3)CC2)C1` (configuration not stated), the side scatter shift reads like this: (at 100 µM) 8.2% (inactive); (side scatter shift, at 10 µM) 12.3%.

For `Cc1cc(=O)c2ccccc2[nH]1`, the side scatter shift reads like this: (at 100 µM) 11.2% (inactive); (side scatter shift, at 10 µM) 2.3%.

As for `COc1ccc(CC(=O)Nc2ccc(-c3nnc(-c4ccc(C)cc4)o3)cc2)cc1`, the side scatter shift by setting is: (at 100 µM) 33.3% (inactive); (side scatter shift, at 10 µM) 6.65%.

As for `COC(=O)C1=C(C)N=c2s/c(=C/c3cccs3)c(=O)n2C1c1cccs1` (configuration not stated), the side scatter shift runs as follows: (at 100 µM) 32.8% (inactive); (side scatter shift, at 10 µM) 12.7%.

For `CCc1ccc(-c2nc(CN3CCCC(C(=O)O)C3)c(C)o2)cc1` (configuration not stated), the side scatter shift (at 100 µM) was 12.4% (inactive) and the side scatter shift (side scatter shift, at 10 µM) worked out at 9%.

As for `COc1ccc(Nc2nc(N3CCCC3)c3ccccc3n2)cc1`, the side scatter shift by setting is: (at 100 µM) 14% (inactive); (side scatter shift, at 10 µM) 21.6%.

`O=C(CN1CCC(n2nnc3cc(F)ccc32)CC1)Nc1ccc2c(c1)CCC2`: the side scatter shift runs as follows: (at 100 µM) 6.2% (inactive); (side scatter shift, at 10 µM) 1.9%.

For `COC(=O)c1cc(-c2ccccc2)sc1NC(=O)c1cc(C)on1`, the side scatter shift is 70% (inactive) (at 100 µM) and 13.2% (side scatter shift, at 10 µM).

On to `Cc1cc(C)n2nc(SCC(=O)Nc3ccc(F)cc3)nc2n1`, for which the side scatter shift is 4% (inactive) (at 100 µM) and 2.8% (side scatter shift, at 10 µM).

With `O=C(NCCCN1CCN(c2ccccc2F)CC1)C1CCC(=O)N1C1CCCC1` (configuration not stated), the side scatter shift is 5% (inactive) (at 100 µM) and 2.35% (side scatter shift, at 10 µM).

For the molecule `COc1ccccc1N1CCN(c2nc3ccccc3nc2C(C#N)C(=O)OC(C)C)CC1` (configuration not stated), the side scatter shift by setting is: (at 100 µM) 78.2% (active); (side scatter shift, at 10 µM) 21.1%.

As for `CCN1CCCC1CNC(=O)c1cc2c(-c3cccc(OC)c3)nn(C)c2s1` (configuration not stated), the side scatter shift runs as follows: (at 100 µM) 40% (inactive); (side scatter shift, at 10 µM) 12.8%.

`COc1ccc(-n2nnnc2SCC(=O)c2ccc(O)c(O)c2)cc1`: the side scatter shift (at 100 µM) is 0% (inactive) and the side scatter shift (side scatter shift, at 10 µM) is 2.75%.

On to `COc1ccc2c(c1)CCc1c(C(=O)Nc3cc(C)n(Cc4ccc(Cl)cc4)n3)noc1-2`, for which the side scatter shift (at 100 µM) was 37.2% (inactive) and the side scatter shift (side scatter shift, at 10 µM) was determined as 7.45%.

Regarding `CCN1CCN(c2cc(C)c3cc(NC(=O)c4ccc(Br)o4)ccc3n2)CC1`, the side scatter shift (at 100 µM) is 2.8% (active) and the side scatter shift (side scatter shift, at 10 µM) stood at 32.8%.

`Cc1ccccc1-c1nc(CN2CCC(C(=O)NCCCN3CCOCC3)CC2)c(C)o1`: the side scatter shift by setting is: (at 100 µM) 78.9% (active); (side scatter shift, at 10 µM) 13.4%.

For the molecule `Cc1cccc(OCCn2c(=O)n(C)c3ccccc32)c1`, the side scatter shift (at 100 µM) was 26.7% (inactive) and the side scatter shift (side scatter shift, at 10 µM) worked out at 4.5%.

In the case of `O=C(CCN1C(=O)COc2ccccc21)NCCCN1CCN(c2ccc(F)cc2)CC1`, the side scatter shift runs as follows: (at 100 µM) 45.3% (inactive); (side scatter shift, at 10 µM) 7.5%.

In the case of `COc1cc(C(=O)NCc2nnc(SCC(=O)NCc3ccccc3)o2)cc(OC)c1OC`, the side scatter shift runs as follows: (at 100 µM) 9.6% (inactive); (side scatter shift, at 10 µM) 7.7%.

In the case of `CN(CC(O)COc1ccc(OCC(O)CN(C)C2CCCCC2)cc1)C1CCCCC1` (configuration not stated), the side scatter shift runs as follows: (at 100 µM) 49.4% (active); (side scatter shift, at 10 µM) 8.9%.

Take `O=C(NCCCN1CCOCC1)c1cc2c(s1)CSC2`: the side scatter shift by setting is: (at 100 µM) 13.1% (inactive); (side scatter shift, at 10 µM) 9.2%.

As for `CCN1CCN(C(c2cccs2)C(C)NS(=O)(=O)c2ccc(Br)cc2)CC1` (configuration not stated), the side scatter shift (at 100 µM) is 82.4% (inactive) and the side scatter shift (side scatter shift, at 10 µM) turned out to be 17.8%.

On to `Cc1nc(NCCNC(=O)c2ccco2)c2c(C)c(C)sc2n1`, for which the side scatter shift by setting is: (at 100 µM) 24.1% (inactive); (side scatter shift, at 10 µM) 4.2%.

In the case of `CCOC(=O)N1CCN(C(=O)CCc2c(C)nc3c(c(C)nn3-c3ccc(C)c(C)c3)c2C)CC1`, the side scatter shift was 0% (inactive) (at 100 µM) and 6.6% (side scatter shift, at 10 µM).

On to `COc1ccc(Cl)cc1N1CCN(CCNC(=O)Nc2ccccc2C)CC1`, for which the side scatter shift is 16.7% (inactive) (at 100 µM) and 3.25% (side scatter shift, at 10 µM).

For the molecule `O=C(Cn1cnc2ccccc2c1=O)NCCC(=O)N1CCN(c2ccccc2)CC1`, the side scatter shift is, setting by setting: (at 100 µM) 17.1% (inactive); (side scatter shift, at 10 µM) 4%.

On to `CCn1c(=O)cc(OCC(=O)O)c2ccccc21`, for which the side scatter shift by setting is: (at 100 µM) 31.8% (inactive); (side scatter shift, at 10 µM) 6.7%.

In the case of `CCOC(=O)N1CCC(NC(=O)c2cc3c(-c4ccc(OC)c(OC)c4)nn(C)c3s2)CC1`, the side scatter shift (at 100 µM) was 16.6% (inactive) and the side scatter shift (side scatter shift, at 10 µM) worked out at 3.9%.

For the molecule `CCOC(=O)N1CCC(NC(=O)c2cc3c(-c4cccc(OC)c4)nn(C)c3s2)CC1`, the side scatter shift is 7.7% (inactive) (at 100 µM) and 2.35% (side scatter shift, at 10 µM).

As for `COc1ccc(OC)c(N=Cc2c(O)[nH]c3ccccc23)c1`, the side scatter shift runs as follows: (at 100 µM) 7.2% (inactive); (side scatter shift, at 10 µM) 6.1%.

In the case of `Cc1ccc(C(=O)/C=C/Nc2cccc(O)c2)cc1`, the side scatter shift by setting is: (at 100 µM) 35.3% (inactive); (side scatter shift, at 10 µM) 4.85%.

Regarding `Cc1oc(-c2ccc(Cl)cc2)nc1CN1CCC(C(=O)N2CCc3ccccc3C2)CC1`, the side scatter shift was 44.4% (inactive) (at 100 µM) and 17% (side scatter shift, at 10 µM).

Take `O=C(Cc1ccc(-n2cccc2)cc1)NCc1cccs1`: the side scatter shift runs as follows: (at 100 µM) 28.8% (inactive); (side scatter shift, at 10 µM) 13.2%.

`CCc1ccc(NC(=O)NCCN2CCc3ccccc3C2)cc1`: the side scatter shift is, setting by setting: (at 100 µM) 0% (inactive); (side scatter shift, at 10 µM) 8.75%.

Regarding `COC(=O)c1ccc2c(=O)n(Cc3ccco3)c(SCC(=O)Nc3ccc(C)c(Cl)c3)nc2c1`, the side scatter shift (at 100 µM) was 21% (inactive) and the side scatter shift (side scatter shift, at 10 µM) turned out to be 10.6%.

Take `CCOC(=O)N1CCC(=C2c3ccc(Cl)cc3CCc3cccnc32)CC1`: the side scatter shift is 28.6% (inactive) (at 100 µM) and 6.25% (side scatter shift, at 10 µM).

As to `CCOC(=O)Cn1nc(-c2ccc(Cl)cc2)cc1N`, the side scatter shift reads like this: (at 100 µM) 11.4% (inactive); (side scatter shift, at 10 µM) 4.7%.
